Experimental data from PubChem BioAssay AID651650 (Sanford-Burnham Center for Chemical Genomics, 2012).

biological target: Neuropilin-1 (Homo sapiens) (UniProt O14786); assay: NRP-1 b1b2 CendR peptide binding inhibitors, dose response, biochemical, FP and AlphaScreen panel (AID 651650); settings: NRP-1 b1b2 / RPARPAR peptide binding, FP or AlphaScreen; run 1, at 100 µM (top of the series)
Sequence (O14786 whole entry, looked up): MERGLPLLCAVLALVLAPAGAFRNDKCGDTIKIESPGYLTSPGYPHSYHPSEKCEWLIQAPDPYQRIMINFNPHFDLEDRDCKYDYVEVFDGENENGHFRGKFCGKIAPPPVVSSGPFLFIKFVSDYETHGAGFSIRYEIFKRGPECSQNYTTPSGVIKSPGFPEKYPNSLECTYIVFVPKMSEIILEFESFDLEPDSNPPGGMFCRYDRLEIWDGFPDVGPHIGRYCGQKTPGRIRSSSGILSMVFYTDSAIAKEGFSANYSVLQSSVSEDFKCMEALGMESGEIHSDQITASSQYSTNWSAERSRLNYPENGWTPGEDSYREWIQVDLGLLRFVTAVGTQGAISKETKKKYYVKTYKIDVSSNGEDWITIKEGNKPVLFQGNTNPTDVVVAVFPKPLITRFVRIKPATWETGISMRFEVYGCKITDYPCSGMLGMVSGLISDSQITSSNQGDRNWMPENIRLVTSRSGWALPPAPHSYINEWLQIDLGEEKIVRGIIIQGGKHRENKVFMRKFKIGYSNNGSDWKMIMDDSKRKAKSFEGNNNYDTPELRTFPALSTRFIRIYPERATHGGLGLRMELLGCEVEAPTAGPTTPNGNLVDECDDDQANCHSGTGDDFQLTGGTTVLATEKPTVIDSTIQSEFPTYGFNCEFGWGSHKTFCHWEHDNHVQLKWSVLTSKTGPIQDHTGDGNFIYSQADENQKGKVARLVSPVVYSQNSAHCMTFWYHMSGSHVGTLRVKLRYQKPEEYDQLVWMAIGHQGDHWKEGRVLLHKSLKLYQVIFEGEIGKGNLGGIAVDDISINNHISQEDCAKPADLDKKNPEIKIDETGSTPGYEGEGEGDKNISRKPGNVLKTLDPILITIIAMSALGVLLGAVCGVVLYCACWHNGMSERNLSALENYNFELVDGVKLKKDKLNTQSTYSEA

Compared with CC1(C(=O)NCc2cccc3ccccc23)CCN1Cc1cccc2c1OCO2 (centres undefined), COc1ccccc1N1CCN(C(=O)C2c3ccccc3Oc3ccccc32)CC1 is higher in inhibition: 21% for the first, 38.7% for the second.

Compared with CCOc1ccc(S(=O)(=O)N2CCN(C(=O)c3sccc3C)CC2)cc1, COc1ccc(NC(=O)CN2CCN(c3c(C)cc(C)cc3C)CC2)cc1 is lower in inhibition: 101% for the first, 2.2% for the second.

First: COc1ccc(OCC(=O)O/N=C(\N)Cc2ccc(Cl)cc2Cl)cc1
Second: Cc1ccc(COn2c(-c3ccc(Cl)cc3Cl)nc3ncccc32)cc1
The inhibition of the first is higher: 61.1% for the first, 7.33% for the second.

Compared with COc1ccc(C(=O)N[C@H](C(=O)Nc2nc3c(s2)CCCC3)C(C)C)cc1, COC(=O)c1ccccc1NC(=O)CSc1nc(C)cc(C)n1 is higher in inhibition: 22.5% for the first, 45.7% for the second.

Going from CCOC(=O)[C@@H]1[C@H]2COc3ccccc3[C@@H]2N2C(=O)N(c3ccc(Cl)cc3)C(=O)[C@]12C to N=C1C(=O)OCC1c1cc(Cl)ccc1NC(=O)Nc1ccccc1 (centres undefined), the inhibition falls from 48.8% to 47.4%.

First: COc1ccccc1N1CCN(C2CCCN(C(=O)Cn3cccn3)C2)CC1 (centres undefined)
Second: COc1ccccc1C(=O)NC(=O)CSc1nncn1C
The inhibition of the first is higher: 38.2% for the first, 30.4% for the second.

First: COC/C=C/C1=CC2=CC(=O)C(C)(OC(=O)c3cnc4ccccc4n3)C(=O)C2=CN1Cc1ccc(OC)cc1 (centres undefined)
Second: CCN(CCCNC(=O)CNC(=O)c1nn(-c2ccc(OC)cc2OC)c(=O)c2ccccc12)c1cccc(C)c1
The inhibition of the first is higher: 66.7% for the first, 24.3% for the second.

Going from CCN(CC)C(=O)C1CCCN(C(=O)Nc2ccc3nsnc3c2)C1 (centres undefined) to Cc1ccc(CN(CC(=O)NC2CCCCC2)C(=O)c2csnn2)cc1, the inhibition rises from 21.5% to 30.2%.

First: Nc1ccc(C(=O)Nc2ccc(Nc3ccncc3)cc2)c([N+](=O)[O-])c1
Second: C/C(=N\NC(=O)c1cc(O)ccc1O)c1cccc(NC(=O)c2cccc(Cl)c2)c1
The inhibition of the first is higher: 102% for the first, 27.7% for the second.

Going from CN(C(=O)COC(=O)c1nc(-c2ccccc2)n(-c2ccccc2)n1)C1CCS(=O)(=O)C1 (centres undefined) to CCOC(=O)c1ccc(NC(=O)CN2CCc3ccccc3C2)cc1, the inhibition rises from -0.283% to 1.94%.

Going from CC(=NN(Cc1ccccc1)c1ccccc1)c1ccccc1 to Cc1ccc(C(=O)Nc2ccccc2-c2ccccc2)cc1S(=O)(=O)Nc1ccccc1, the inhibition falls from 87.9% to 32.1%.

Going from COc1ccc(C(C(=O)NC(C)(C)C)N(C(=O)CCC(=O)Nc2cc(C)on2)c2c(C)cccc2C)cc1 (centres undefined) to Cc1cc(C)cc(N(CCC(=O)O)S(=O)(=O)c2ccc3ccccc3c2)c1, the inhibition falls from 42.7% to 38.7%.

Going from Cc1ccc(-n2c(-c3ccco3)nc3c(cnn3-c3ccc(C)cc3)c2=O)cc1 to Cc1ccc2c(c1)C(c1ccncc1)=NNC(c1ccc(F)cc1)=N2, the inhibition falls from 50.3% to 36.3%.

Going from CCOC(=O)Cc1ccc(NS(=O)(=O)c2ccc(SC)cc2)cc1 to COc1ccc([C@H]2/C=C\CN(C(=O)C3CC3)[C@@H](C)C(=O)N2Cc2ccc(F)cc2)cc1, the inhibition rises from 19.4% to 30.1%.

Compared with Cc1ccccc1Nc1nc(N)nc(COC(=O)CC2CC3CCC2C3)n1 (centres undefined), O=C(Nc1cccc2c1CCCC2)c1cc(C2CCCCN2C(=O)CCCc2ccccc2)on1 (centres undefined) is lower in inhibition: 3.37% for the first, -15% for the second.

First: Cn1c(=NC(=O)COc2ccccc2)sc2ccccc21
Second: COc1ccc(/C=N/NC(=O)c2ccccc2Cl)cc1CSc1nc2ccccc2s1
The inhibition of the first is lower: -1.2% for the first, 28.7% for the second.

Compared with CCOc1ccc(-n2c(Cc3cc(=O)[nH]c(=O)[nH]3)nnc2SC(C)C)cc1, CCN(CC)C(=O)CSc1nnc(-c2c[nH]c3ccccc23)o1 is lower in inhibition: 59.6% for the first, 46.9% for the second.

First: CCC1=C(OC(=O)N(CC)CC)N2C(=O)OC(=NCCOC)[C@]2(Cc2ccccc2)[C@H]2C1=CC[C@H]1C(=O)N(CC(=O)OC)C(=O)[C@H]12
Second: COc1ccncc1-c1csc(C(O)c2ccccc2)n1 (centres undefined)
The inhibition of the first is higher: 56.3% for the first, 3.78% for the second.

Going from O=[N+]([O-])c1ccc(-n2nnnc2CN2CCCCC2)cc1 to O=C(c1ccc(-c2cccc(Cl)c2)o1)N1CCN(c2ccc([N+](=O)[O-])cc2)CC1, the inhibition falls from 22.7% to 21.7%.

Molecule O=C(NNC(=O)c1csc(N2CCOCC2)n1)c1ccc(=O)[nH]c1 has an inhibition of 39.8%.
